# Inconclusive results are not listed. The source made the active and inactive calls. The calls were made as follows, unless noted: active = hit-call score of the fitted dose curve at least 0.9, where 1 is the maximum; inconclusive = response in the unintended direction; inactive = score below 0.9.
# Legend:
# [1] = Tanguay_ZF_120hpf_TR_legacy: (Legacy) Oregon State University Tanguay Lab 120 Hour Post-fertilization zebrafish Assay for Touch Response (AID 2283667)
# How it was run: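 Binary touch-response endpoint in larvae at 120 hpf after static waterborne exposure from embryo stage (28°C, 0.64% DMSO vehicle, 5 uM trimethyltin chloride as positive control); embryos dead at 24 or 120 hpf excluded; fitted as gain versus DMSO.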
# [2] = STM_H9_OrnithineISnorm_perc: Stemina devTOX quickPredict H9 human embryonic stem cell (hESC)-based Assay for Ornithine (ORN) Metabolite Biomarker, Normalized (AID 2283712; active = hit-call score of the fitted dose curve at least 0.9, where 1 is the maximum; inactive = score below 0.9;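 also: ornithine released into spent medium during last day measured by mass spectrometry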)
# How it was run: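 Ornithine in spent medium from the last 24 h of a 72 h exposure, deproteinised and quantified by UPLC-HRMS against an isotope-labelled internal standard, expressed relative to 0.1% DMSO. Pluripotent H9 cells; compound refreshed every 24 h.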
# [3] = STM_H9_CystineISnorm_perc: Stemina devTOX quickPredict H9 human embryonic stem cell (hESC)-based Assay for Cystine (CYSS) Metabolite Biomarker, Normalized (AID 2283713; active = hit-call score of the fitted dose curve at least 0.9, where 1 is the maximum; inactive = score below 0.9)
# How it was run: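 Cystine in spent media from the last 24 h of a 72 h H9 hESC exposure (daily re-dosing), measured by UPLC-HRMS. Values normalized to isotopic internal standard, then to 0.1% DMSO; viability via CellTiter-Fluor.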
# [4] = STM_H9_OrnCyssISnorm_ratio: Stemina devTOX quickPredict H9 human embryonic stem cell (hESC)-based Assay for Ornithine (ORN):Cystine (CYSS) Ratio (AID 2283714)
# How it was run: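 Ratio of internal-standard-normalized ornithine to cystine, measured by UPLC-HRMS in spent media from the last 24 h. H9 cells kept pluripotent, dosed 72 h with daily media and compound renewal; DMSO 0.1% serves as baseline.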
# [5] = CCTE_Padilla_ZF_144hpf_TERATOSCORE: (Legacy) CCTE's 144 Hour Post-fertilization zebrafish Assay Teratoscore, Padilla Lab (AID 2283679; active = hit-call score of the fitted dose curve at least 0.9, where 1 is the maximum; inactive = score below 0.9;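 as to AC50: zebrafish embryos with chorions exposed by immersion from 6-8 hpf to 5 dpf with daily renewal; teratogenicity score from eye scoring of death hatching and malformations at 144 hpf; higher score means more developmental defects relative to DMSO baseline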)
# How it was run: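 Larvae scored by eye at 144 hpf for death, hatching and malformations after a day in clean Hanks'. Before that, daily-renewed exposure at 80 uM (0.4% DMSO, 26C) from roughly 6-8 hpf through 5 dpf, 4 embryos per chemical.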
# [6] = Tanguay_ZF_120hpf_ActivityScore_legacy: (Legacy) Oregon State University Tanguay Lab 120 Hour Post-fertilization zebrafish Assay Score for Activity (AID 2283742);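 as to AC50: dechorionated Tropical 5D wild-type zebrafish embryos held singly per well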
# How it was run: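 Binary scoring of mortality and morphology by brightfield at 24 and 120 hpf, summarised into one activity score from 18 components relative to DMSO. Wild-type Tropical 5D zebrafish, chorion removed at 4 hpf, static exposure 6–120 hpf, 28 °C.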
# [7] = CEETOX_H295R_MTT_cell_viability: Viability Assessment in the CeeTox HT-H295R MTT Assay (AID 2283718; active = hit-call score of the fitted dose curve at least 0.9, where 1 is the maximum; inactive = score below 0.9;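 as to AC50: curve fitted both ways so AC50 may mark viability loss or gain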)
# How it was run: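 MTT reduction (0.5 mg/ml, 4 h at 37 C; absorbance at 570 and 650 nm) gave viability as background-corrected percent change versus controls. H295R cells had 48 h forskolin (10 uM) prestimulation, then 48 h chemical exposure at 0.1% DMSO.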
# [8] = test system: Thyroperoxidase (TPO), gene 445522; experiment: CCTE_Simmons_GUA_TPO: CCTE's Guaiacol Assay for Thyroperoxidase (TPO) Inhibition, Simmons Lab (AID 2283750)
# How it was run: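 Porcine thyroid microsomes (25 ug) in 200mM potassium phosphate, preincubated 30 s at 37C with compound (8 concentrations, 5 nM–87.5 uM) and 35mM guaiacol; 1mM H2O2 starts reaction. Absorbance change at 450nm over first 80 s; loss of signal versus DMSO, three replicates.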
# [9] = read-out: Cytochrome P450 (CYP24A1_1), CYP24A1 (gene 1591); experiment: LTEA_HepaRG_CYP24A1_1: Life Technologies and Expression Analysis (LTEA) Assay for Cytochrome P450 (CYP24A1_1) using HepaRG (AID 2283671; active = hit-call score of the fitted dose curve at least 0.9, where 1 is the maximum; inactive = score below 0.9); conditions: mRNA level, 48 h; actives raise or lower the signal
# How it was run: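 Differentiated human HepaRG cells were exposed in duplicate for 48 h in serum-free induction medium to eight concentrations (top 100 uM, half-log steps, 0.5% DMSO). CYP24A1 mRNA was quantified by TaqMan qRT-PCR, normalized to ACTB, GAPDH and POLR2A, and fitted bidirectionally versus DMSO.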
# [10] = ArunA_CellTiter_hNC: Viability Assessment in the ArunA Biomedical's Oris Neural Crest (hNC) Cell Migration Assay (AID 2283752)
# Experimental: ArunA_CellTiter_hNC is a cell-based, single-readout assay that uses human H9-derived embryonic neural crest stem cells (hNC). Measurements were taken 72 hours after chemical dosing in a 96-well plate.ArunA_CellTiter_hNC is an assay component measured from the ArunA_CellTiter_hNC assay. It is designed to make measurements of viability, a form of viability reporter, as detected with fluorescence intensity signals by HCS Fluorescent Imaging technology. Data from the assay component ArunA_CellTiter_hNC was analyzed at the endpoint, ArunA_CellTiter_hNC, in the positive analysis fitting direction relative to DMSO as the negative control and baseline of activity. […]
# To assess the hNP and hNC migration and cell titer endpoints, 60,000 cells per well were plated onto Matrigel in basal growth medium with LIF and bFGF in a 96-well plate format. […] Cell viability in the detection zone was quantitated using a Flexstation3 microplate reader (ex494 nm/em 517 nm). Corresponding cell titer endpoints were assessed for the hNP and hNC cells using the Promega CellTiter Aqueous One Solution Cell Proliferation Assay (Cat no. G3581; CellTiter 96). Finally, to gain insight into the mechanisms by which cells migrate into the detection zone, Ki-67 expression was quantified for 10 additional chemicals in the hNP and hNC systems. […]
smiles,measurement,setting,value
CCN(C(=O)c1cc(C)cc(OC[C@H](C)Nc2ccncc2)c1)C(C)C,outcome,[1],inactive
same,outcome,[2],inactive
same,AC50,[3],7 µM (active)
same,AC50,[4],7 µM (active)
Cn1cnc([N+](=O)[O-])c1Sc1ncnc2nc[nH]c12,outcome,[1],inactive
same,AC50,[2],3.25 µM (active)
same,AC50,[3],3.49 µM (active)
same,AC50,[4],3.28 µM (active)
O=C(OC[C@H]1O[C@@H](OC(=O)c2cc(O)c(O)c(OC(=O)c3cc(O)c(O)c(O)c3)c2)[C@H](OC(=O)c2cc(O)c(O)c(OC(=O)c3cc(O)c(O)c(O)c3)c2)[C@@H](OC(=O)c2cc(O)c(O)c(OC(=O)c3cc(O)c(O)c(O)c3)c2)[C@@H]1OC(=O)c1cc(O)c(O)c(OC(=O)c2cc(O)c(O)c(O)c2)c1)c1cc(O)c(O)c(OC(=O)c2cc(O)c(O)c(O)c2)c1,outcome,[1],inactive
same,AC50,[5],4.71 µM (active)
same,outcome,[6],inactive
CCOc1cccc(-n2cc(C(=O)N3CCN(c4cc(C(=O)O)c5ccccc5c4)CC3)nc2-c2ccc(C)cc2)c1,outcome,[1],inactive
same,AC50,[5],16.6 µM (active)
same,outcome,[7],inactive
Oc1ccc2c(c1)-c1ccccc1C2,AC50,[1],32.1 µM (active)
same,AC50,[5],32.9 µM (active)
same,AC50,[7],32.8 µM (active)
C=CCCCCCCCCC(=O)O,outcome,[1],inactive
same,AC50,[5],60.1 µM (active)
same,outcome,[7],inactive
CC(=O)c1ccc2c(c1)[C@H](NC(=O)c1ccc(F)cc1)[C@@H](O)C(C)(C)O2,outcome,[1],inactive
same,outcome,[6],inactive
COC(=O)c1c(Cl)c(Cl)c(C(=O)OC)c(Cl)c1Cl,outcome,[7],inactive
COC(=O)c1ccccc1O,outcome,[1],inactive
same,outcome,[6],inactive
CCOCCOCCOCCO,outcome,[1],inactive
same,outcome,[6],inactive
COCCOc1cc2cc(C(=O)NC3CCN(C(C)C)CC3)n(CC(=O)Nc3ccc(Cl)cn3)c2cn1,outcome,[1],inactive
same,outcome,[6],inactive
Cc1ccc(O)cc1,outcome,[1],inactive
same,outcome,[7],inactive
O=C(O)c1cc(N=Nc2ccc(S(=O)(=O)Nc3ccccn3)cc2)ccc1O,outcome,[6],inactive
CC(C)=CCC/C(C)=C\CO,outcome,[1],inactive
same,outcome,[7],inactive
same,outcome,[6],inactive
Nc1nc2ncc(CNc3ccc(C(=O)N[C@@H](CCC(=O)O)C(=O)O)cc3)nc2c(=O)[nH]1,outcome,[5],inactive
same,outcome,[2],inactive
same,outcome,[3],inactive
same,outcome,[8],inactive
C[C@](N)(Cc1ccc(O)c(O)c1)C(=O)O,outcome,[1],inactive
same,outcome,[7],inactive
same,outcome,[6],inactive
C1N2CN3CN1CN(C2)C3,outcome,[1],inactive
same,outcome,[6],inactive
CC1=CC(=O)CC(C)(C)C1,outcome,[7],inactive
same,outcome,[6],inactive
CCNc1ccccc1,outcome,[1],inactive
same,outcome,[6],inactive
same,outcome,[8],inactive
Cc1c(-c2cccnc2)c2ccccc2n1CCCCC(=O)O,AC50,[5],58.5 µM (active)
same,outcome,[7],inactive
same,outcome,[6],inactive
CC(C)(O)c1coc(S(=O)(=O)NC(=O)Nc2c3c(cc4c2CCC4)CCC3)c1,outcome,[1],inactive
same,outcome,[7],inactive
CC(=O)OC[C@H]1O[C@@](COC(C)=O)(O[C@H]2O[C@H](COC(C)=O)[C@@H](OC(C)=O)[C@H](OC(C)=O)[C@H]2OC(C)=O)[C@@H](OC(C)=O)[C@@H]1OC(C)=O,outcome,[1],inactive
same,outcome,[6],inactive
Nc1ccc(Nc2ccccc2)cc1,AC50,[5],10.1 µM (active)
same,AC50,[2],4.61 µM (active)
same,AC50,[3],2.69 µM (active)
same,AC50,[4],3.03 µM (active)
same,outcome,[7],inactive
same,AC50,[6],30.1 µM (active)
CC(C)=CCCC(C)=CC=O,AC50,[2],0.0217 µM (active)
same,outcome,[3],inactive
same,outcome,[6],inactive
CCn1nc(Cc2ccccc2)cc1C1CCN(C[C@H]2C[C@H](N(C)[C@@H](C(=O)O)C(C)C)C[C@@H]2c2cccc(F)c2)CC1,outcome,[1],inactive
same,outcome,[6],inactive
CCCCCCCCO,outcome,[1],inactive
same,outcome,[7],inactive
same,outcome,[6],inactive
O=C(O)CC(O)C(=O)O (centres undefined),outcome,[1],inactive
same,outcome,[6],inactive
CC[C@H]1OC(=O)[C@H](C)[C@@H](O[C@H]2C[C@@](C)(OC)[C@@H](O)[C@H](C)O2)[C@H](C)[C@@H](O[C@@H]2O[C@H](C)C[C@H](N(C)C)[C@H]2O)[C@](C)(O)C[C@@H](C)C(=O)[C@H](C)[C@@H](O)[C@]1(C)O,outcome,[6],inactive
O=C1CCC(N2C(=O)c3ccccc3C2=O)C(=O)N1 (centres undefined),AC50,[2],0.124 µM (active)
same,outcome,[3],inactive
same,AC50,[4],0.121 µM (active)
O=C(O)c1cccc(Oc2ccccc2)c1,outcome,[9],inactive
same,AC50,[5],65.2 µM (active)
same,outcome,[6],inactive
O=P(OC(CCl)CCl)(OC(CCl)CCl)OC(CCl)CCl,AC50,[5],14.3 µM (active)
same,outcome,[2],inactive
same,outcome,[3],inactive
same,outcome,[4],inactive
same,outcome,[10],inactive
O=C(O)CCN(C1(C(=O)NO)CCCC1)S(=O)(=O)c1ccc(Oc2ccc(F)cc2)cc1,outcome,[1],inactive
same,outcome,[6],inactive
C1=CCCC=CCCC=CCC1,outcome,[1],inactive
same,outcome,[6],inactive
CCCCCCCCCCCCCCCO,outcome,[1],inactive
same,AC50,[7],0.0667 µM (active)
same,outcome,[6],inactive
CNS(=O)(=O)c1cc(C(=O)N2CCC(CCN3C4CCC3CC(n3c(C)nc5ccccc53)C4)(c3cccc(F)c3)CC2)c(Cl)cc1F (centres undefined),outcome,[1],inactive
same,outcome,[7],inactive
same,outcome,[6],inactive
O=c1[nH]c2ccc(S(=O)CCN3CCC(Cc4ccc(F)cc4)CC3)cc2o1 (centres undefined),outcome,[2],inactive
same,AC50,[3],3.91 µM (active)
same,AC50,[4],5 µM (active)
same,outcome,[7],inactive
same,outcome,[6],inactive
